Screens (PubChem BioAssay)
Rab9 prom act: Rab9 promoter activation. Potency, µM (highest dose often 9.22 µM), without a hit: at the highest dose activation, negative = inhibition, hits mostly activators. hit rate 2.8% among 320,000. Huh7 Rab9 promoter-luciferase reporter, luminescence, 24 h; also: % of control where 0% means no effect; nearly all actives have a fitted effect of over 60% in size
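Cells were plated at 1500 per well in reduced-serum medium with 10% FBS and left 2 h. Compound in DMSO was then added for 24 h at 37 °C. Reporter signal was read by luminescence after 10 min with luciferase detection reagent.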
ELG1 repair inh: blocks ELG1-dependent DNA repair in HEK293T cells | HEK293T ELG1-luciferase reporter, luminescence, 16 h; DNA damage induced by 5-fluorouridine | hit rate 2.3% among 330,000 | Potency, µM (series often up to 46.1 µM), for inactives: top-dose activity change, negative = inhibition, hits mostly inhibitors; also: % is scaled to controls: 0 for no effect and ±100 for the full control effect; nearly all actives have a fitted effect of over 55% in size
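In this reporter screen, reduction of luminescence relative to DMSO vehicle indicated activity. Compounds and 5-fluorouridine were added together to 2,000 cells per well, incubated for 16 hr at 37 °C, then developed with ONE-Glo.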
ELG1 genotoxic: induces genotoxicity in HEK293T cells with luciferase-tagged ELG1 | HEK293T ELG1-luciferase reporter, luminescence, 16 h | Potency, µM (top dose mostly 46 µM), for inactives: at the top dose activity change, positive = activation, actives largely listed as activators | hit rate 1.3% among 330,000 | AID 504466; also: % of control where 0% means no effect; nearly all actives have a fitted effect of over 60% in size
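Luminescence read-out: rising ELG1-luciferase signal, reflecting elevated ELG1 protein under genetic stress, flags genotoxic compounds. Cells were treated for 16 hr at 37 °C before ONE-Glo detection.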
NPC1 promoter act: NPC1 promoter activation; Huh7 NPC1 promoter luciferase reporter, 24 h; Potency, µM (series often up to 9.22 µM), inactives show top-dose activation, usual class: activators; hit rate 2.4% among 320,000; also: % of control where 0% means no effect; nearly all actives have a fitted effect of over 60% in size
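NPC1 promoter–luciferase Huh7 cells; 24 h compound; luminescence.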
FLuc counter: inhibits or activates purified firefly luciferase, miR-21 counter-screen; hit rate 6.9% among 360,000; P08659; AID 588342; purified FLuc, Km substrates, luminescence inhibition; Potency, µM (top dose mostly 57.5 µM), for inactives: at the top dose activity change, negative = inhibition, hits mostly inhibitors;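 also: plate controls were vehicle for no effect and reference inhibitor for full effect; nearly all actives have a fitted effect of over 55% in size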
Target sequence (P08659 whole entry, looked up): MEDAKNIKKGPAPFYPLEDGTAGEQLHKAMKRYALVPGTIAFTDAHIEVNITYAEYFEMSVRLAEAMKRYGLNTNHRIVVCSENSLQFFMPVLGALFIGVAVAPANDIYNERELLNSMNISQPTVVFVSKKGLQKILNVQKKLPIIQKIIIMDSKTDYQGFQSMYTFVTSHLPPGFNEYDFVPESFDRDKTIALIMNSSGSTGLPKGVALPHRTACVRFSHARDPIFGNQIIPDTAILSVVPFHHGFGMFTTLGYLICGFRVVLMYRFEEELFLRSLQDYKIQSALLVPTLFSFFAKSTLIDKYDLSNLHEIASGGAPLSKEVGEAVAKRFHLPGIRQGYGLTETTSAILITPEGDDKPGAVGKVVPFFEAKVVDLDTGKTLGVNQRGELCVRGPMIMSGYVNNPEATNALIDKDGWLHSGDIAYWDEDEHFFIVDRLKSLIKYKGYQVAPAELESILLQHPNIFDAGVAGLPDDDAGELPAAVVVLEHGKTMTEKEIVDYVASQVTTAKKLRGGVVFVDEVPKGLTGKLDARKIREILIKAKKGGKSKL
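Purified P. pyralis luciferase, 10 nM final, with Km-level 10 uM D-luciferin and 10 uM ATP in 50 mM Tris acetate pH 7.5, 10 mM Mg acetate, 0.01% Tween-20, 0.05% BSA; 6-point qHTS titration about 60 µM downward; luminescence read.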
SMN2 splice up: SMN2 splice variant enhancement; HEK293 SMN2-luciferase splicing reporter, luminescence, 30-36 h; Potency, µM (series often up to 46.1 µM), for inactives: at the top dose activity change, positive = activation, usual class: activators; hit rate 2.8% among 210,000; AID 1458; also: % of control where 0% means no effect; nearly all actives have a fitted effect of over 55% in size
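qHTS luciferase splicing reporter: luminescence rises when SMN2 exon 7 is included in transfected HEK293 cells. Compound exposure lasted 30-36 h at 37C, with 4.5 mM final sodium butyrate as control, followed by a ONE-Glo read.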
An asterisk follows results filed as active; ? = inconclusive; . = no result shown. The list is not random: actives were taken first. Their share in the collection is about 9.3%. Calls follow the shape of the dose curve; as a rule, active = well fitted curve in the direction sought with a large enough effect; inconclusive = small, poorly fitted or top-dose-only effect, or another doubt; inactive = no such curve, though single readings can be large; an effect the other way counts as inactive or inconclusive. Potency is read from the fitted curve at half-maximal effect.

SMILES	Rab9 prom act	ELG1 repair inh	ELG1 genotoxic	NPC1 promoter act	FLuc counter	SMN2 splice up
Cc1cc(Nc2ccc(Cl)cc2)nc(N)n1	?	?	?	?	19µM*	16%
CCc1noc(C)c1C(=O)Nc1nc2c(C)cc(C)cc2s1	-4%	24%	22%	-12%	11µM*	.
COc1ccc2c(c1)CCc1c(C(=O)NCC(C)C)noc1-2	1.4µM*	?	13µM*	1.1µM*	3.4µM*	4.5µM*
Cc1ccc(S(=O)(=O)c2nnn(CC(=O)Nc3ccccc3C)c2N)cc1	.	.	.	.	2%	-9%
COc1cc(Cl)c(C)cc1NC(=O)c1ccccc1NC(=O)CN1CCOCC1	-2%	16µM*	-8%	3%	0%	.
CC(=O)c1cccc(NC(=O)CSc2n[nH]c(-c3ccncc3)n2)c1	-12%	14%	2%	1%	?	.
Cc1ccc(S(=O)(=O)NCc2ccc(C(=O)NC3CCC(O)CC3)cc2)cc1C (centres undefined)	-1%	11%	0%	3%	3%	.
Cc1ccccc1-c1nc2cc(N)ccc2o1	0.35µM*	?	?	0.89µM*	2.4µM*	6.3µM*
CC(NC(=O)c1cc(COc2c(F)cccc2F)on1)c1cnn(-c2ccccc2)c1 (centres undefined)	?	?	18%	23%	17µM*	.
COc1ccc2c(c1)S/C(=C\C(=O)c1ccncc1)N2C	?	?	21µM*	?	6.7µM*	2%
COc1cc(-c2noc(-c3ccccc3C(=O)NCc3ccco3)n2)cc(OC)c1OC	-5%	4.6µM*	-20%	0%	-2%	30%
COc1ccc(C(=O)C(C)Oc2cccc(NC(=O)c3cccc([N+](=O)[O-])c3)c2)cc1 (centres undefined)	1%	15µM*	-2%	0%	-8%	-13%
O=C(/C=C/c1ccccc1)CC(=O)c1ccccc1O	?	?	?	26%	15µM*	.
CC(C)C(CCNC1CCN(C)CC1)c1ccc(Cl)cc1 (centres undefined)	-16%	23µM*	-21%	-13%	1%	.
CCOC(=O)C1CCCN(C(=O)c2cc(-c3ccc(F)cc3)nc3ccccc23)C1 (centres undefined)	-5%	-14%	-9%	-2%	15µM*	24%
O=C(COC(=O)CNC(=O)c1ccc(Br)cc1)Nc1nnc(-c2ccccc2)o1	-4%	3%	-2%	1%	?	.
CCc1cc2c(cc3c(=O)n(CC(=O)NCc4cc(Br)ccc4OC)ncn32)s1	.	.	.	.	0%	?
Cc1ccccc1-c1nc(NCCN2CCOCC2)c2ccccc2n1	.	.	.	.	.	2%
CCNC(=S)N/N=C/c1cn(Cc2ccc(F)cc2)c2ccccc12	-1%	-14%	0%	3%	5%	-41%
Cn1c(N2CCOCC2)c(/C=N/OC(=O)c2ccc(F)cc2)c2ccccc21	-33%	?	-5%	-18%	9.5µM*	-70%
CC1CC1C(=O)OCC(=O)Nc1cccc(Br)c1 (centres undefined)	0%	17%	2%	0%	?	.
Cc1cc(NC(=O)c2ccco2)ncc1NC(=O)Cc1ccccc1	3.2µM*	?	17%	?	17µM*	8%
CC(=O)c1cccc(N=Nc2c(-c3ccccc3)[nH]n(-c3ccccc3)c2=O)c1	-7%	8.2µM*	-8%	-7%	?	-16%
C(=N\N=C\c1ccccc1)/c1ccccc1	21%	?	11%	1%	0.95µM*	7%
COCC1CCN(C(=O)c2cc(COc3ccc4ncccc4c3)on2)CC1	-38%	?	-9%	-24%	-10%	.
SMILES	Rab9 prom act	ELG1 repair inh	ELG1 genotoxic	NPC1 promoter act	FLuc counter	SMN2 splice up
CCc1ccc(CNC(=O)CCC(=O)n2ncc3cc(C)ccc32)cc1	2%	17%	-1%	-4%	0%	.
C=CCn1c(COc2cccc(C)c2C)nnc1SCC(=O)N1CCN(c2ccccc2)CC1	-6%	21µM*	-2%	3%	-6%	-51%
O=C(Nc1ccccc1)C1Cc2ccccc2CN1C(=O)c1ccco1 (centres undefined)	14%	?	16%	9%	19µM*	14%
COc1cc(OC)cc(C(=O)N[C@H](C(=O)OCC(=O)c2ccc(F)cc2)C(C)C)c1	2%	-7%	1%	-4%	11µM*	-1%
CCOc1ccc2nc(N)sc2c1	.	.	.	.	.	29%
Cc1cc(OCc2cc(C(=O)N3CCCCCC3)no2)cc(C)c1Cl	2.5µM*	?	?	2.8µM*	13µM*	.
O=c1[nH]cnc2scc(-c3ccc(-c4ccccc4)cc3)c12	1.1µM*	?	1.8µM*	1.1µM*	1.2µM*	14µM*
COc1ccccc1N1CCN(c2cc(N3CCCC3)nc(C)n2)CC1	-5%	?	-5%	-6%	7%	-40%
COc1ccc(CNn2c(-c3cccs3)nc3ccccc3c2=O)cc1OC	2%	8.2µM*	-9%	-2%	-10%	-87%
Cc1ccccc1Nc1cc(C)c2c(O)cccc2n1	-10%	23%	0%	-1%	19µM*	-6%
Cc1cc(O)c(S(=O)(=O)c2ccccc2)c(C)c1NS(=O)(=O)c1ccccc1	-1%	?	-18%	-3%	-2%	.
COc1ccc(C)cc1NC(=O)c1ccc2c(c1)nnn2C1CCCC1	.	.	.	.	-18%	.
CC1CC(C)CN(C(=S)SCc2nc(N)nc(Nc3ccccc3)n2)C1 (centres undefined)	-5%	?	-3%	1%	-6%	.
Cc1ccc(-c2noc(-c3cc(-c4ccc(F)cc4)n[nH]3)n2)cc1	.	.	.	.	-10%	.
Cc1cccc(N2CCN(C(=O)c3ccc(NC(=O)c4nsc5ccccc45)cc3)CC2)c1C	.	.	.	.	6µM*	.
Cc1ccc(C(=O)Nc2ncc(Cc3ccccc3)s2)o1	3.2µM*	?	?	1.4µM*	0.95µM*	.
Cc1csc(N/N=C/c2c(F)cccc2Cl)n1	6%	?	?	0%	13µM*	.
CCc1ccccc1NC(=O)c1ccc(S(=O)(=O)NCC2CCCO2)cc1 (centres undefined)	4%	1%	-1%	-4%	-2%	.
Cc1nn(C)cc1CNC(=O)Nc1cccc(Cl)c1	3.5µM*	?	28%	?	?	?
COc1ccc(OC)c(N(CC(=O)NCCSC2CCCCC2)S(=O)(=O)c2ccccc2)c1	-5%	-6%	-6%	1%	3%	.
CC(C)CN=CC1=C(O)c2ccccc2C1=O	1µM*	?	?	1.8µM*	12µM*	.
Cc1ccc(C2Nc3ccccc3C(=O)N2Cc2ccco2)cc1 (centres undefined)	-4%	-4%	-3%	-6%	-10%	-17%
Cc1ccc(-c2csc(NC(=O)c3c(C)noc3C)n2)cc1C	0%	9%	1%	3%	?	.
